Inconclusive results are not listed. Calls come from the whole dose curve; as a rule, active = well fitted curve in either direction with a large enough effect (not every such curve was filed as active); inconclusive = small, poorly fitted or top-dose-only effect, or another doubt; inactive = flat fitted curve, though single readings scatter.
experiment: AP1 Signaling Pathway (AID 357); details: ME-180 (cervical carcinoma) AP-1-bla reporter, EGF-induced, beta-lactamase ratio, 5 h; at 17.2 µM (top of the series) unless noted
Method in brief: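 AP-1-bla ME-180 cells with beta-lactamase reporter under AP-1 response element, stimulated with EC50 EGF; compounds titrated, 5 hours at 37 degrees Celsius. CCF4 read at 460/530 nm ratio; positive and negative modulators judged by AC50.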
% is set by controls: 0 for no effect and ±100 for the full control effect.

Activity change, negative = inhibition, inactive:
CCOC(=O)c1c(C)n(C)c2ccc(OC)c(NC(=O)CN3CCSCC3)c12 -2.27%, CCCCCC(=O)N1CC2(C)CN(C(=O)CCCCC)CC(C)(C1)C2=O 4.08%, Cc1occc1C(=O)OCC(=O)Nc1ccc(F)cc1 17.4%, CCN(CC)CCCN1C(=O)C(=O)/C(=C(/O)c2ccc(C)cc2)C1c1ccccn1 (stereo not given) 3.29%, Cn1c(=O)c2c(nc(N3CCC(C(N)=O)CC3)n2CCSc2nc3ccccc3s2)n(C)c1=O -0.203%, Cc1cccc(-c2nc(C#N)c(NC3CCCCC3)o2)c1 -27.9%, COCCOC(=O)C1=C(C)OC(N)=C(C#N)C1c1ccco1 (stereo not given) 0.22%, CCCCC(CCC(=O)Nc1ccc(C(=O)OCC)cc1)C(=O)O (stereo not given) -10.4%, COc1ccc(/C(O)=C2/C(=O)C(=O)N(c3nc(C)c(C)s3)C2c2ccco2)cc1 (stereo not given) -13.8%, CCOC(=O)C1CCCN(c2nc3ccccc3nc2C(C#N)C(=O)OC(C)COC)C1 (stereo not given) -5.69%, COC(=O)C1=C(C)OC(N)=C(C#N)C1c1ccc(OC)c(OC)c1OC (stereo not given) 11.2%, CCOc1ccc(-n2c(SCc3ccc(C#N)cc3)nnc2-c2cccnc2)cc1 -13.8%, Cc1ccc(C)c(OCc2nnc(NC(=O)c3ccco3)s2)c1 -0.273%, O=C(c1cccc(Cl)c1)N1CCN(C(=O)c2ccccc2F)CC1 -14.3%, COc1ccccc1C1CC(c2ccc(Cl)cc2)Nc2nc(N)nn21 (stereo not given) 6.6%, CC(=O)Nc1cnc2ccccc2n1 2.26%, Cc1cccc(C)c1OCC(O)CNS(=O)(=O)c1ccccc1C(=O)N1CCOCC1 (stereo not given) -8.76%, Cc1cccc(-c2nnc3n2N=C(c2ccc(Br)cc2)CS3)c1 11.1%, CC1(C(=O)CSc2nc3ccccc3s2)CCC(=O)O1 (stereo not given) -6.34%, Cc1nnc2n(Cc3ccccc3)c(=O)c3c4c(sc3n12)CN(Cc1ccccc1)CC4 3.27%, CCOC(=O)CSC1=C(C#N)C(c2ccc3c(c2)OCO3)CC(=O)N1 (stereo not given) -5.02%, Cc1ccc(C(=O)C2=C(O)C(=O)N(c3ncccn3)C2c2ccc(Cl)cc2)o1 (stereo not given) -14%, COc1ccccc1N(O)C1CC(=O)N(c2ccc(F)cc2)C1=O (stereo not given) -0.204%, Cc1nnc(N2CCCCC2)c2ccccc12 -1.88%, Cn1c(=O)c2c3c(sc2n2c(SCC(=O)c4ccccc4)nnc12)COC(C)(C)C3 5.44%, CCN(CC)CCN1C(=O)C(O)=C(C(=O)c2ccco2)C1c1ccccn1 (stereo not given) -3.97%, CCCOc1ccc(/C(O)=C2/C(=O)C(=O)N(CCN(C)C)C2c2ccncc2)cc1 (stereo not given) -5.87%, CC1(C)CC(NC(=O)C23CCC(C)(/C(=N/O)C2)C3(C)C)CC(C)(C)N1 (stereo not given) 1.22%, Cc1ccc(N2C(=O)CC(Cn3nc(C)cc3C)C2=O)cc1 (stereo not given) -1.66%, Cn1c(-n2c(-c3ccco3)nc3ccccc3c2=O)nc2ccccc21 -5.43%, CCc1cccc(CC)c1N(COC)C(=O)Cn1nnc2ccccc21 -10.2%, c1ccc(OCc2nn3c(-c4ccco4)nnc3s2)cc1 27.2%, COc1cccc(OC)c1C(=O)Nc1nc2ccc(S(C)(=O)=O)cc2s1 -25.1%, Nc1ccc2cn[nH]c2c1 4.71%, CCc1nc(N2CCN(C(=O)c3ccccc3)CC2)c(C#N)c2c1COC(C)(C)C2 -17.6%, COc1ccccc1Cn1c2nc3ccccc3nc2c2c(=O)n(CC(C)C)cnc21 -14.3%, O=C1C2ON(c3ccccc3)C(c3cccnc3)C2C(=O)N1Cc1ccccc1 (stereo not given) -15.2%, Cn1c(=O)c2c(nc(NCc3ccc4c(c3)OCO4)n2Cc2ccccc2Cl)n(C)c1=O -22.3%, COC(=O)COn1c(SCC(=O)OC)nc2ccccc2c1=O 2.38%, COc1ccc(-c2cn3ccsc3n2)cc1 11.1%
